gsp antag: antagonists of gsp mutant (McCune-Albright syndrome) | Potency, µM (titrated, usually from 76.9 µM), hits mostly inhibitors | gsp-mutant cells, cAMP HTRF, 30 min | 340,000 tested, 0.4% active; calls by dose curve; cell line not stated here;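 also: intracellular cAMP measured with PDE inhibitor Ro 20-1724 present during compound exposure; nearly all actives have a fitted effect of over 65% in size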
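HTRF cAMP measurement after 30 min RT detection following 30 min, 37C compound treatment alongside […] (added as 300 uM solution) in G418-selected cells seeded at 2000/well and grown 16–24 h.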
ASM inhibitor: inhibitors of human secretory acid sphingomyelinase | 340,000 tested, 0.006% active | placental ASM, HMU-PC fluorogenic substrate, 60 min | Potency, µM (doses to about 57.5 µM), actives largely listed as inhibitors; active = well fitted inhibition curve with a large enough effect; inconclusive = small, poorly fitted or top-dose-only effect; inactive = no such curve, though single readings can be large or run the other way
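Fluorescence read-out (Ex 386 nm, Em 447 nm) after stopping the reaction at pH 10. Enzyme: ASM from human placenta; substrate HMU-PC0, 9 uM final; 60 min, 37 °C. Compound preincubation 10 min, ambient temperature.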
TSHR antag: blocks TSH signaling through the human TSH receptor; TSHR-expressing cells, TSH-stimulated cAMP HTRF, 2 h; hits give low values; activity change, negative = inhibition, % at 11.5 µM; 330,000 tested, 0.2% active; AID 504810;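 active = activity change below a set negative limit, meaning inhibition stronger than a set level, cut at about -70% in these data; inconclusive = activity change between two set negative limits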
Target sequence (P16473 whole entry, looked up): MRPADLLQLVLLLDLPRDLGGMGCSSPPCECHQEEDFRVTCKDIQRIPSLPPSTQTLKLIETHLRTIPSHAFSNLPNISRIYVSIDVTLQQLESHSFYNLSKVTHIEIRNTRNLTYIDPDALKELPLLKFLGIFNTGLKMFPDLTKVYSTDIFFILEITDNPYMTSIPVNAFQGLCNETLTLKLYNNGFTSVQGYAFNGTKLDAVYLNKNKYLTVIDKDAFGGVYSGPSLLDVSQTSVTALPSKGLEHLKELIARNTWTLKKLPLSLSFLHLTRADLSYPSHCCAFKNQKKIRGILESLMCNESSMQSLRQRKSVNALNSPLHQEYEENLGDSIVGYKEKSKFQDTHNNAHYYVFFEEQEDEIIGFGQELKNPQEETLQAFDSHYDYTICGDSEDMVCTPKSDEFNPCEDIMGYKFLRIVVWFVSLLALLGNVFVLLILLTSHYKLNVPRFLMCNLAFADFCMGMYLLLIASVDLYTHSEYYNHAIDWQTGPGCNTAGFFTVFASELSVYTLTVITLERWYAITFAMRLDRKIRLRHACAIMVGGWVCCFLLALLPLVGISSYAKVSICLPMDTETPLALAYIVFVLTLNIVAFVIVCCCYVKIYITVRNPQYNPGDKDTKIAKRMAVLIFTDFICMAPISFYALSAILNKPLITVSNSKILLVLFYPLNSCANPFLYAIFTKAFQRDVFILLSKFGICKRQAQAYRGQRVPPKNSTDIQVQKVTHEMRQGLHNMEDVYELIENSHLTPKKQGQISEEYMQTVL
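Freshly harvested TSHR cells receive pin-tooled compound, then EC80 TSH at 4nM final. After 2 hours at 37 deg C, antibody in lysis buffer and cAMP-d2 are added; 30 minutes at ambient temperature precede the HTRF read.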
gsp ag: gsp mutant agonism; gsp mutant cells, cAMP HTRF, 30 min; Potency, µM (doses to about 76.9 µM), hits mostly activators; 340,000 tested, 0.13% active; AID 624287; active = well fitted activation curve with a large enough effect; inconclusive = small, poorly fitted or top-dose-only effect, or another doubt; inactive = no such curve, though single readings can be large or run the other way; cell line not stated here;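 also: phosphodiesterase inhibitor Ro 20-1724 added with compounds to block cAMP breakdown; nearly all actives have a fitted effect of over 60% in size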
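Cells in DMEM/10% FBS with G418 were pretreated with compounds in DMSO plus […] (300 uM stock) for 30 min at 37C. cAMP was measured by HTRF (cAMP-d2 plus anti-cAMP antibody-K) after 30 min at room temperature.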
Of the large screens only hits and unclear results are named; the others gave an inactive call. Only some compounds are listed: those with a hit (about 0.63% of all), similar ones and a draw of the others.

COc1ccc(-c2cc3c(=O)n(CC(=O)NCc4cccnc4)nc(C)n3n2)cc1	TSHR antag -139
CCOc1ccc(NC(=S)N(CCc2c(C)[nH]c3ccccc23)Cc2ccco2)cc1	none
O=S(=O)(Nc1ccc(-c2ccc(N3CCOCC3)nn2)cc1)c1ccc(Cl)c(Cl)c1	gsp antag 35.5µM
CCOC(=O)C1CCN(C(=O)COC(=O)CN(C)S(=O)(=O)c2ccc(NC(C)=O)cc2)CC1	none (no result: ASM inhibitor, TSHR antag)
CC1(C)Oc2cc(N)c([N+](=O)[O-])cc2O1	none
CCOC(=O)C1CCN(C2=NC(=O)/C(=C/c3ccc(Cl)cc3)S2)CC1	none
CN(CC(=O)Nc1nc2ccccc2s1)S(=O)(=O)c1ccc(Br)cc1	gsp antag 39.8µM
COc1ccccc1N1CCN(C(=O)C2CCCN(S(=O)(=O)c3ccc4c(c3)CCCN4C(C)=O)C2)CC1 (stereo unspecified)	gsp antag inconclusive
Brc1cc(Br)c2nc(-c3ccc(N4CCOCC4)cc3)ccc2c1	gsp antag 11µM, gsp ag inconclusive
COc1ccc2c(C#CCCO)c(-c3ccc(S(C)(=O)=O)cc3)sc2c1	gsp ag inconclusive
CC(=O)c1ccc(-c2ccc(C(=O)N3CCN(c4ccc(F)cc4)CC3)o2)cc1	gsp antag 28µM
COc1ccc(N(CC(=O)N/N=C(\C)c2ccccc2)S(=O)(=O)c2ccccc2)cc1	none
COc1cc(/C=N/Nc2nc(-c3ccc(S(=O)(=O)N(C)C)cc3)cs2)ccc1O	gsp antag 32µM
COc1ccc(/C=N/Nc2nc(-c3cccc(S(=O)(=O)N4CCCC4)c3)cs2)cc1OC	none
C=C(NC(=O)C(=C)NC(=O)c1csc(C2=NC3c4csc(n4)C4NC(=O)c5csc(n5)C([C@@](C)(O)C(C)O)NC(=O)C5CSC(=N5)/C(=C\C)NC(=O)C(C(C)O)NC(=O)c5csc(n5)[C@]3(CC2)NC(=O)C(C)NC(=O)C(=C)NC(=O)C(C)NC(=O)C(C(C)CC)NC2C=Cc3c(C(C)O)cc(nc3C2O)C(=O)OC4C)n1)C(N)=O (stereo partly specified)	none (no result: gsp antag, ASM inhibitor, gsp ag)
CCN(CC)CCNC(=O)c1ccc(NS(C)(=O)=O)cc1	none (no result: gsp antag, ASM inhibitor, gsp ag)
O=C(/C=C/c1ccccc1)Nc1cccc(C(=O)N2CCCC2)c1	gsp antag inconclusive (no result: TSHR antag, gsp ag)
Cc1ccc2nc(SCC(=O)Nc3ccccc3N3CCOCC3)c(C#N)cc2c1	gsp ag 22µM
COc1ccccc1NC(=O)c1nc(S(=O)(=O)Cc2ccccc2)ncc1Cl	TSHR antag -78
Cc1ccc(OCc2cc(C(=O)NC3CCCCC3)no2)cn1	TSHR antag -109
CN(C)c1ccc(C=Nc2ccc(N(C)C)cc2)cc1	gsp antag inconclusive
Cc1cccc(CNS(=O)(=O)c2csc(C(N)=O)c2)c1	TSHR antag -70
CC(=O)N[C@H](C(=O)O)C(C)(C)SN=O	none (no result: gsp antag, ASM inhibitor, gsp ag)
Cn1c(=O)c2c(nc(N3CCCCCC3)n2Cc2cccc3ccccc23)n(C)c1=O	ASM inhibitor inconclusive
O=S(=O)(Nc1cccc(-c2ccc(N3CCCCCC3)nn2)c1)c1ccccc1Cl	gsp antag 28.2µM, gsp ag inconclusive
O=C(COc1ccccc1)N1CCN(c2nnc(-c3ccccc3)c3ccccc23)CC1	gsp antag inconclusive
CCOC(=O)C1=C(CC)Nc2ccccc2N=C1NC(=O)Nc1ccc(Cl)c(Cl)c1	gsp antag 32µM
O=C1CCCC/C1=C\Nc1ccccc1C(=O)O	none
CCOC(=O)C1CCCN(S(=O)(=O)c2ccccc2)C1 (stereo unspecified)	none
CC(C)(C)OC(=O)NCCCCCNC(=O)c1nc[nH]c1C(=O)NCc1ccc(CNC(=O)OC(C)(C)C)cc1	gsp antag 40µM (no result: gsp ag)
O=C(CSc1nc2ccsc2c(=O)n1CC1CCC(C(=O)O)CC1)c1ccc(Cl)cc1 (stereo unspecified)	gsp antag 22µM
Cc1ccc(-c2noc(C3CCCN(C(=O)c4ccccc4Br)C3)n2)cc1 (stereo unspecified)	gsp antag 45µM
CSc1ccccc1NC(=O)Cn1nc([N+](=O)[O-])cc1C	none
CC(=O)O[C@H]1CC2(C)[C@@H](C[C@@H](O)[C@H]3[C@@]4(C)CC[C@@H](O)[C@@H](C)[C@@H]4CC[C@@]32C)C1=C(CCC=C(C)C)C(=O)O (stereo partly specified)	none (no result: gsp antag, ASM inhibitor, gsp ag)
O=C(CCc1ccccc1Cl)N1CCN(S(=O)(=O)c2ccccc2)CC1	gsp antag 10µM
Cn1nc(C(=O)N2CCN(c3cccc(Cl)c3)CC2)c2c1-c1ccccc1S(=O)(=O)C2	gsp antag inconclusive
CCS(=O)(=O)c1ncc(Cl)c(C(=O)Nc2ccc(S(=O)(=O)N3CCC(C)CC3)cc2)n1	TSHR antag -78
Cc1ccccc1OCc1nnc(SCC(=O)Nc2ccc3nc(SCC(=O)NC(C)(C)C)sc3c2)n1C	gsp antag 32µM, gsp ag inconclusive
COc1ccc(-c2nnc(NC(=O)c3ccc(F)cc3)o2)cc1	none

Source: PubChem BioAssay
